Laboratory results from the antibiotic and cytotoxicity screens of Wong et al. (2023).
Among all 39,000 compounds or so, about 1,500 (3.8%) were called active. Shown is part of a subset that was picked to be rich in actives.

These compounds were tested on HSkMC (human skeletal muscle cells) (assay: cytotoxicity call (relative viability < 0.9)). Settings: 10 µM.
With `Cc1ccc(Oc2ccc(CN)cc2)cc1` the cytotoxicity call was “inactive”. `Cc1ccc(S(=O)(=O)Nc2ccc3c(c2)C(=O)N([C@H](C)CO)C[C@H](C)[C@H](CN(C)S(C)(=O)=O)OCCCC[C@@H](C)O3)cc1` was tested, and the cytotoxicity call was “inactive”. For `C[C@H]1CN([C@@H](C)CO)C(=O)c2c(c3ccccc3n2C)-c2ccccc2CO[C@@H]1CN(C)Cc1ccccc1`, the cytotoxicity call was “inactive”. With `Cc1nnc(=O)[nH]c1NNc1ccccc1` the cytotoxicity call was “inactive”. `C[C@@H]1CC=CC[C@@H](c2cccc(Cl)c2)NC(=O)[C@@H](Cc2ccccc2)N(C)C(=O)c2ccccc2O1` was tested, and the cytotoxicity call was “inactive”. For `C[C@H](CO)N1C[C@H](C)[C@H](CN(C)C(=O)Nc2ccc3c(c2)OCO3)OCCCC[C@H](C)Oc2ccc(NC(=O)NC3CCCCC3)cc2C1=O`, the cytotoxicity call was “inactive”. `COc1ccc(CN(CCN(C)C)c2ncccn2)cc1.Cl` was tested, and the cytotoxicity call was “inactive”. In the case of `C[C@H]1CN([C@@H](C)CO)C(=O)c2cc(NS(=O)(=O)c3ccc(F)cc3)ccc2O[C@H]1CN(C)Cc1ccncc1`, the cytotoxicity call was “inactive”. `COCC(=O)N1C[C@H](C)[C@H](OC)CN(C)C(=O)c2cc(NC(=O)c3cc(C)on3)ccc2OC[C@@H]1C` was tested, and the cytotoxicity call was “inactive”. With `CC[C@H]1OC[C@@H]2CN(C(=O)CN(C)C)CC[C@H]21` the cytotoxicity call was “inactive”. `C[C@@H]1CN([C@@H](C)CO)S(=O)(=O)c2ccc(C#Cc3ccccc3F)cc2O[C@@H]1CN(C)C(=O)Cc1cccnc1` was tested, and the cytotoxicity call was “inactive”. `C[C@@H]1CN([C@H](C)CO)C(=O)c2cc(-c3ccc(C(=O)N(C)C)cc3)cnc2O[C@H]1CN(C)C(=O)c1ccncc1` was tested, and the cytotoxicity call was “inactive”. For `C[C@@H]1CCCCO[C@@H](CN(C)Cc2ccc(C(F)(F)F)cc2)[C@H](C)CN([C@@H](C)CO)C(=O)c2cc(NC(=O)NC3CCCCC3)ccc2O1`, the cytotoxicity call was “inactive”. With `COc1ccc(CN(C)C[C@@H]2Oc3ccc(NC(=O)Nc4ccc(C(F)(F)F)cc4)cc3C(=O)N([C@H](C)CO)C[C@@H]2C)cc1` the cytotoxicity call was “active”. In the case of `Cc1c(/C=N/c2ccc(C(C)C)cc2)sc2ccccc12`, the cytotoxicity call was “inactive”. In the case of `C[C@H]1CN([C@@H](C)CO)C(=O)Cc2cc(NC(=O)Nc3ccc(F)cc3)ccc2O[C@@H]1CN(C)C(=O)Nc1ccc(C(F)(F)F)cc1`, the cytotoxicity call was “inactive”. `COc1ccc2c3c([nH]c2c1)[C@H](CO)N(CC1CCCCC1)C[C@]13CCN(CC1)C(=O)Nc1cccc(c1)F` was tested, and the cytotoxicity call was “inactive”. For `Cc1c2occ(C(C)(C)C)c2cc2c3c(c(=O)oc12)CCCC3`, the cytotoxicity call was “inactive”. With `C=CC[C@@H](CC(=O)N(CCO)Cc1ccccc1)C(=O)N[C@H](COC(=O)[C@@H](CC=C)Cc1ccc(F)cc1)Cc1c[nH]c2ccccc12` the cytotoxicity call was “active”. For `c1ccc(Nc2ncnc3cc(-c4ccccc4)sc23)cc1`, the cytotoxicity call was “inactive”. For `CCN1C(=O)[C@H]2[C@H](O)CS[C@H]2C1=O`, the cytotoxicity call was “inactive”. `C[C@@H]1CN([C@H](C)CO)C(=O)c2cc(NS(=O)(=O)c3ccc(F)cc3)ccc2O[C@@H](C)CCCCO[C@H]1CN(C)Cc1ccc(C(F)(F)F)cc1` was tested, and the cytotoxicity call was “inactive”. With `C[C@@H]1CCCCO[C@@H](CN(C)Cc2ccccc2)[C@@H](C)CN([C@H](C)CO)C(=O)c2cc(NC(=O)Nc3ccc(C(F)(F)F)cc3)ccc2O1` the cytotoxicity call was “inactive”. In the case of `CS(=O)(=O)N1CCc2c(-c3cnc(N)nc3)nc(N3CCOCC3)nc21`, the cytotoxicity call was “active”. `C[C@H]1CN([C@@H](C)CO)C(=O)Cc2cc(NC(=O)Nc3ccccc3)ccc2O[C@H]1CN(C)Cc1ccc(Cl)c(Cl)c1` was tested, and the cytotoxicity call was “active”. For `C[C@@H](NC(=O)C[C@H]1C=C[C@H](NC(=O)CN2CCOCC2)[C@H](CO)O1)c1ccccc1`, the cytotoxicity call was “inactive”. With `CC(C)NC(=O)N(C)C[C@@H]1Oc2c(NC(=O)NC3CCCCC3)cccc2C(=O)N([C@@H](C)CO)C[C@@H]1C` the cytotoxicity call was “inactive”. In the case of `O=C(Nc1cc(C(F)(F)F)cc(C(F)(F)F)c1)Nc1c(Br)cc(Br)cc1-c1nn[nH]n1`, the cytotoxicity call was “inactive”. For `NS(=O)(=O)OC[C@H]1C[C@@H](Nc2ccnc3cc(-c4cccc(SC(F)(F)F)c4)nn23)[C@H](O)[C@@H]1O`, the cytotoxicity call was “active”. In the case of `C[C@@H]1CN([C@@H](C)CO)C(=O)c2cccc(NC(=O)Nc3ccc(C(F)(F)F)cc3)c2O[C@H]1CN(C)Cc1ccccc1`, the cytotoxicity call was “active”. In the case of `Cc1ccc(S(=O)(=O)Nc2ccc3c(c2)CC(=O)N([C@H](C)CO)C[C@H](C)[C@@H](CN(C)Cc2ccc(C(F)(F)F)cc2)O3)cc1`, the cytotoxicity call was “inactive”. `C[C@H](CO)N1C[C@H](C)[C@H](CN(C)C(=O)Nc2cccc3ccccc23)OCCCC[C@H](C)Oc2ccc(NC(=O)Nc3ccc(C(F)(F)F)cc3)cc2C1=O` was tested, and the cytotoxicity call was “inactive”. `C[C@@H]1CN([C@H](C)CO)C(=O)c2cc(NC(=O)c3ccncc3)ccc2O[C@@H](C)CCCCO[C@H]1CN(C)C(=O)Nc1cccc2ccccc12` was tested, and the cytotoxicity call was “active”. In the case of `C[C@@H]1CN([C@@H](C)CO)C(=O)Cc2cc(NS(C)(=O)=O)ccc2O[C@H]1CN(C)S(=O)(=O)c1cccs1`, the cytotoxicity call was “inactive”. For `C[C@H](CO)N1C[C@H](C)[C@@H](CN(C)Cc2ccc(Cl)c(Cl)c2)Oc2c(NC(=O)Nc3cccc4ccccc34)cccc2C1=O`, the cytotoxicity call was “active”. With `C[C@H]1CN([C@@H](C)CO)C(=O)Cc2cc(NC(=O)Cc3ccccc3)ccc2O[C@@H]1CN(C)C(=O)Nc1cccc2ccccc12` the cytotoxicity call was “inactive”. In the case of `Cc1ccc2nc([C@H](N)C(C)C)[nH]c2c1`, the cytotoxicity call was “inactive”. For `CCCN1C[C@H](C(=O)O)CCC1=O`, the cytotoxicity call was “inactive”. For `C[C@@H]1CCCCO[C@H](CN(C)C(=O)Cc2ccccc2)[C@H](C)CN([C@@H](C)CO)C(=O)c2cc(NS(=O)(=O)c3cccs3)ccc2O1`, the cytotoxicity call was “inactive”. With `C[C@@H]1CN([C@H](C)CO)C(=O)c2cc(NC(=O)Cc3cn(C)c4ccccc34)ccc2O[C@H]1CN(C)Cc1ccc(Oc2ccccc2)cc1` the cytotoxicity call was “inactive”.
